Shown are actives, neighbours in structure and some others; about 2% of the full set was active somewhere.
MBD2 inh – MBD2-methylated oligo binding inhibition; TR-FRET, MBD2 binding to methylated oligonucleotide; inhibition, % at 4.4 µM; actives 0.31% (n = 370,000); in the data active = inhibition above about 13%
Target sequence (Q9UBB5 whole entry, looked up): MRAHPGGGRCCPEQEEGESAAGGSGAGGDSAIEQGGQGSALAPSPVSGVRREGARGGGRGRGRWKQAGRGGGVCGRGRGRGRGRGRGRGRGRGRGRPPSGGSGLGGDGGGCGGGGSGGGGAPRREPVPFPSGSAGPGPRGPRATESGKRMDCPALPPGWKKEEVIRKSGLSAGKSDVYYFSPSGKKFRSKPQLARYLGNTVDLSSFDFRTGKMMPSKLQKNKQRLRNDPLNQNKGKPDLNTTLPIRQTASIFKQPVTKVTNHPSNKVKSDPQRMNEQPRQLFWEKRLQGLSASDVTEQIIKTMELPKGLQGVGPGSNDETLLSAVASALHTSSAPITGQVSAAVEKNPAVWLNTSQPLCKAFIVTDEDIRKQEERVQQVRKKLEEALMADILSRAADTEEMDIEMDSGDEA
LEDGF integ inh – blocks HIV-1 LEDGF/p75-dependent DNA integration | AID 743269 | TR-FRET IN-LEDGF/p75 DNA integration, Eu/Cy5 | actives 0.64% (n = 370,000) | inhibition, % at 3.7 µM;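 active = inhibition above the screen-wide mean plus 3 SD, cut at about 13% in these data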;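 note: signal is the Cy5 over europium emission ratio at 671 and 618 nm; 0% = plate median of compound wells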
UHRF1 binding – blocks human UHRF1 binding to methylated DNA; Q96T88; UHRF1 binding to methylated oligo, TR-FRET; inhibition, % at 4.4 µM; actives 0.75% (n = 370,000); AID 687016; in the data active = inhibition above about 21%;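 note: UHRF1 SRA domain binding a hemimethylated CpG hairpin DNA probe; 0% = median of test compound wells and 100% = reference inhibitor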
Rin1 Abl inh – human Rin1-Abl interaction inhibition; inhibition, % at 7.35 µM; P00519+Q13671; actives 0.4% (n = 360,000); TR-FRET Rin1/Abl binding, biochemical; in the data active = inhibition above about 5%, passing the limit was not always enough
TCR-CD3 inh – inhibitors of human TCR-CD3 interaction. TAMRA-labeled TCR probe fluorescence, biochemical. inhibition, % at 9.4 µM. actives 0.37% (n = 360,000); in the data active = inhibition above about 19%;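 note: recombinant mutant TCR 2C K166C tagged with TAMRA read by polarization; 0% = receptor in buffer alone and 100% = receptor with positive control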
Rin1-Abl confirm – Rin1-Abl interaction inhibition confirmation; inhibition, % at 7.35 µM; TR-FRET Rin1-Abl binding, purified proteins; shares compounds with Rin1 Abl inh; actives 49% (n = 1,300); AID 602124
GFP quench – GFP fluorescence interference artifact | inhibition, % at 6.75 µM | shares compounds with Rin1 Abl inh | actives 8.5% (n = 1,300) | AID 602125 | inhibitors/quenchers counterscreen;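 note: ABL1-eGFP fusion protein alone without its partner RIN1-SBP; 0% = protein with vehicle and 100% = wells lacking protein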
GFP quench DR – GFP fluorescence interference dose response | AID 602182 | shares compounds with Rin1 Abl inh | IC50, µM | 230 tested, under 10 active | GFP fluorescence interference/quenching counterscreen; call rule not given here;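 note: ABL1-eGFP fusion protein alone without its RIN1 binding partner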
* = called active by the depositor; ! = repeats disagree. Cut-off read from the data, not from the text of the source, unless noted: active = inhibition above about 6.5%; inactive = the rest.

CCOc1ncccc1C(=O)OC(C)C(=O)Nc1ccc(Cl)cn1 (stereo not drawn) was read as MBD2 inh -5.1, LEDGF integ inh -0.8, UHRF1 binding -0.5, Rin1 Abl inh 8.2*, TCR-CD3 inh 6.2, Rin1-Abl confirm -1.9 and GFP quench 0.6.
`CCCCNC(=O)/C=C/c1cccs1` gave MBD2 inh 0.9, LEDGF integ inh -4.2, UHRF1 binding 0.0, Rin1 Abl inh 2.8 and TCR-CD3 inh -3.4.
Cc1cc(=O)n2nc(N3CCCC(C(=O)N4CCc5ccccc54)C3)sc2n1 (stereo not drawn) was read as Rin1 Abl inh 12.7*, Rin1-Abl confirm 16.6* and GFP quench 0.8.
`COc1cc2nc(Nc3cccc(F)c3)nc(N)c2cc1OC` gave MBD2 inh -1.6, LEDGF integ inh -3.6, UHRF1 binding 0.6, Rin1 Abl inh 8.9*, TCR-CD3 inh 0.0, Rin1-Abl confirm 13.5* and GFP quench 0.9.
`Cc1ccc(N2NC(=O)/C(=C/c3ccc(-c4ccc(Cl)c(C(=O)O)c4)o3)C2=O)cc1C` gave MBD2 inh -1.5, LEDGF integ inh -2.1, UHRF1 binding 4.1, Rin1 Abl inh 0.8 and TCR-CD3 inh -7.5.
`CCc1ccc(N(C(=O)c2snc(C(N)=O)c2N)C(C(=O)NC2CCCC2)c2ccncc2)cc1` (stereo not drawn) gave MBD2 inh -1.6, LEDGF integ inh 2.2, UHRF1 binding -0.1, Rin1 Abl inh 2.6 and TCR-CD3 inh 3.0.
COc1ccc(C2C3=C(CC(C)(C)CC3=O)Oc3ncn(Cc4ccccc4)c(=N)c32)cc1 (stereo not drawn) was read as MBD2 inh 0.4, LEDGF integ inh -0.3, UHRF1 binding -0.3, Rin1 Abl inh 0.6 and TCR-CD3 inh 0.7.
For Oc1ccc(CN2CCc3ccccc3C2)c2cccnc12 the results were MBD2 inh -2.7, LEDGF integ inh -8.1, UHRF1 binding -6.3, Rin1 Abl inh 27.8*, TCR-CD3 inh 1.9, Rin1-Abl confirm 7.6* and GFP quench 0.7.
O=C1c2ccccc2C(c2nnnn2-c2ccc3c(c2)OCCO3)N1Cc1cccs1 (stereo not drawn) was read as MBD2 inh 3.8, LEDGF integ inh -0.2, UHRF1 binding -2.8 and TCR-CD3 inh 5.6.
For CC(=O)OC[C@H]1O[C@@H](n2ccc(=O)[nH]c2=S)C(OC(C)=O)C1OC(C)=O (stereo partly drawn) the results were MBD2 inh 3.3, LEDGF integ inh 2.2, UHRF1 binding 3.3, Rin1 Abl inh 12.2*, TCR-CD3 inh -17.4, Rin1-Abl confirm 9.3* and GFP quench -0.5.
`CC(=O)c1ccccc1C(=O)N1CCCC(CCC(=O)N2CCN(c3ccccn3)CC2)C1` (stereo not drawn) gave MBD2 inh 2.6, LEDGF integ inh 0.3, UHRF1 binding 0.5, Rin1 Abl inh 7.9*, TCR-CD3 inh 2.4, Rin1-Abl confirm -1.1 and GFP quench 0.0.
`Cc1occc1C(=O)N1CCCC(N2CCN(c3ccccc3F)CC2)C1` (stereo not drawn) gave MBD2 inh -6.4, LEDGF integ inh -4.8, UHRF1 binding -1.1, Rin1 Abl inh 11.0*, TCR-CD3 inh 12.2, Rin1-Abl confirm -0.5 and GFP quench 0.4.
Screening CC[C@]12c3[nH]c4ccc(OC)cc4c3CCN1C(=O)C(CC(=O)NCCCN(C)C)C[C@@H]2C(=O)N1CCN(C(=O)c2ccco2)CC1 (stereo partly drawn) returned MBD2 inh 2.7, LEDGF integ inh 5.3, UHRF1 binding 3.9, Rin1 Abl inh 21.1*, TCR-CD3 inh -12.0, Rin1-Abl confirm 22.2*, GFP quench 0.3 and GFP quench DR >67.5.
`CC(C)c1nc2oc3c(NCCO)ncnc3c2c2c1COC(C)(C)C2` gave MBD2 inh 3.1, LEDGF integ inh -4.9, UHRF1 binding 1.6, Rin1 Abl inh 7.7*, TCR-CD3 inh -0.5, Rin1-Abl confirm 7.7* and GFP quench 0.7.
`C=CCOc1ccc(/C=C\c2nc(O)c([N+](=O)[O-])c(=O)[nH]2)cc1OC` gave Rin1 Abl inh -4.7.
Screening Cc1csc(SCC(=O)Nc2ccc(S(=O)(=O)N3CCCC3)cc2)n1 returned MBD2 inh 2.6, LEDGF integ inh -0.5, UHRF1 binding -0.6, Rin1 Abl inh 1.1 and TCR-CD3 inh -0.6.
CC(C)C[C@H]1CNC(=S)N1C[C@H]1CCCN1C[C@H](Cc1ccccc1)N1C[C@H](CC(C)C)N(CCc2ccccc2)C1=S was read as MBD2 inh -4.3, LEDGF integ inh -1.2, UHRF1 binding -1.1, Rin1 Abl inh 4.8 and TCR-CD3 inh -4.3.
Screening Nc1nc(Cn2nnc(-c3ccccc3F)n2)nc(N2CCOCC2)n1 returned MBD2 inh -2.9, LEDGF integ inh 0.7, UHRF1 binding -1.0, Rin1 Abl inh -0.6 and TCR-CD3 inh 2.7.
`O=C(OCc1cn([C@H]2C[C@H](c3ccccc3)N(CC3CCCCC3)C[C@@H]2O)nn1)c1ccccc1` gave MBD2 inh -0.9, LEDGF integ inh 4.1, UHRF1 binding -0.2, Rin1 Abl inh -2.0 and TCR-CD3 inh 5.1.
Screening CC(=O)Nc1cccc(-c2ccnc3c2CC(C(=O)NCc2ccc(N(C)C)cc2)O3)c1 (stereo not drawn) returned MBD2 inh -0.8, LEDGF integ inh -2.8, UHRF1 binding -2.0, Rin1 Abl inh 16.9*, TCR-CD3 inh -3.6, Rin1-Abl confirm 10.3* and GFP quench 0.7.
Screening Cc1nc(NC(=O)CSc2nnc(C3CC3)n2C)sc1C(=O)N(C)C returned MBD2 inh 1.1, LEDGF integ inh -0.7, UHRF1 binding 0.5, Rin1 Abl inh 1.7 and TCR-CD3 inh -6.0.
C/C(=N\NC(=O)c1cc(C)oc1C)c1ccc(C)c([N+](=O)[O-])c1 was read as MBD2 inh 4.1, LEDGF integ inh -0.2, UHRF1 binding -0.1, Rin1 Abl inh 0.2 and TCR-CD3 inh -0.2.
`COc1ccc(NC(=O)CSc2nc(N)cc(=O)[nH]2)cc1S(=O)(=O)N1CCCCC1` gave MBD2 inh 0.8, LEDGF integ inh -0.9, UHRF1 binding 1.3, Rin1 Abl inh 10.7*, TCR-CD3 inh -2.7, Rin1-Abl confirm 7.7* and GFP quench 0.0.
CN(Cc1ccc(F)cc1)C(=O)CN1C(=O)C2(OCCCO2)c2ccccc21 was read as MBD2 inh 1.6, LEDGF integ inh -0.9 and UHRF1 binding -0.3.
CC(=O)N1c2ccc(S(=O)(=O)N3CCC(C(=O)NCCc4ccc(Cl)cc4)CC3)cc2CC1C (stereo not drawn) was read as MBD2 inh -1.2, LEDGF integ inh -1.5, UHRF1 binding -0.3, Rin1 Abl inh 9.8*, TCR-CD3 inh 9.6, Rin1-Abl confirm -1.3 and GFP quench -0.8.
CC[C@]12c3[nH]c4ccc(OC)cc4c3CCN1C(=O)C(CC(=O)NC/C=C(\C)CCC=C(C)C)C[C@@H]2C(=O)N1CCN(C(=O)c2ccco2)CC1 (stereo partly drawn) was read as MBD2 inh 0.6, LEDGF integ inh 1.1, UHRF1 binding -1.1, Rin1 Abl inh 11.3*, TCR-CD3 inh 5.2, Rin1-Abl confirm 5.1 and GFP quench 0.9.

Bioassay records: PubChem, The Scripps Research Institute Molecular Screening Center
